Screening results from PubChem.
Hits are enriched below; roughly 3.8% of the tested compounds scored in any of these assays.
esBAF inh – Bmi1 luciferase reporter increase in mESCs, primary screen, esBAF inhibitor project, mouse ES cells, Bmi1 luciferase knock-in, single point | 24 h; 100% = twice the neutral-well signal | reporter increase, % at 12.5 µM | actives 2% (n = 350,000) | AID 602393, 2012; in the data active = activation above about 40%; inconclusive = no clear call, values can overlap the other calls;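 also: 0% = median of the plate's neutral control wells and 100% = double that signal; a rise in the Bmi1 reporter signal indicates esBAF inhibition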
HSF1 inh – HSF1 inhibitors in luciferase reporter cells, primary screen, cell-based, NIH3T3, luminescence; NIH3T3-HGL HSE-luciferase, MG132-induced, luminescence 8 h; hits give low values; activity change, negative = inhibition, % at 7.5 µM (by protocol); actives 0.77% (n = 300,000);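 active = more than half of replicate wells show activity change below -50%, luminescence cut by over half; inconclusive = some wells, but at most half, below -50%; inactive = no replicate well below -50%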;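 also: luciferase reports HSF-1 transcriptional activity via heat shock element; 0% = median of DMSO wells and -100% = zero luminescence signal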
HSF1 activator – HSF-1 activators, primary screen, NIH3T3-HGL cells, MG132 stress, luminescence, single point; AID 504408, 2011; actives 1.7% (n = 300,000); NIH3T3-HGL HSF-1 luciferase reporter, 8 h; 100% = twice DMSO control signal; activation, % at 9 µM;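 active = mean replicate activation of at least 50% with a set share of replicates each reaching 50%; inconclusive = only one of those two conditions met; inactive = mean below 50% and too few replicates reaching it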;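 also: 0% = median of the neutral control wells and 100% = twice that signal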
MITF act – activators of MITF-driven TRPM1 promoter reporter, primary screen, cell-based, SK-MEL-5, luciferase, single point | SK-MEL-5 TRPM1-promoter luciferase, 24 h; % of positive control, neutral wells = 0 | activation, % at 12.5 µM | actives 0.75% (n = 300,000) | AID 588334, 2011;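 active = mean activation of at least 80% with every replicate also reaching 80%; inconclusive = mean reaches 80% but some replicate falls short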;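 also: 0% = neutral control wells and 100% = parthenolide positive control wells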
Wnt bcat act – Wnt/beta-catenin pathway activators, primary screen, cell-based, plate reader, single point. Wnt/beta-catenin reporter cell assay, activator. activation, % at 9.35 µM. actives 1.2% (n = 300,000); in the data active = activation above about 30%, passing the limit was not always enough; inconclusive = no clear call, values can overlap the other calls;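 also: 0% = neutral control wells and 100% = positive control wells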
An asterisk follows results filed as active; ? = inconclusive; / = not tested or not shown.

SMILES	esBAF inh	HSF1 inh	HSF1 activator	MITF act	Wnt bcat act
CCOc1ccccc1-c1nc(-c2ccncc2)no1	35	9	31	25	/
Cc1ccc(S(=O)(=O)N[C@H]2CC[C@H](CCn3cc(-c4cccnc4)nn3)O[C@H]2CO)cc1	10	/	/	/	/
Cn1nccc1C(=O)Nc1ccc2c(c1)OCCO2	/	-44	-50	-7	0
COc1cc(/C=C(\C#N)C(=O)NCC2CCCO2)ccc1O (stereo not given)	/	0	19	36	-1
S=c1[nH]nc(COc2ccccc2)n1/N=C/C(Cl)=C/c1ccccc1	/	109	151*	/	/
N/C(=N\OC(=O)c1ccccc1)c1ccn[nH]1	25	21	9	19	49*
Cc1cc(C(=O)CN2C(=O)NC(CC(C)C)C2=O)c(C)n1-c1ccccc1F (stereo not given)	/	3	-2	-2	-1
Cc1cc(C)cc(NC(=O)C2C3C=CC4(O3)C2C(=O)N(CCN2CCCCC2)C4C(=O)NC2CCCCC2)c1 (stereo not given)	-6	1	-1	-3	-4
C[C@@H]1CN([C@@H](C)CO)C(=O)Cc2cc(NC(=O)C3CCCCC3)ccc2O[C@@H]1CN(C)C(=O)NC1CCCCC1	4	/	/	/	/
COc1cc2c(cc1OC)C(c1cccs1)N(C(=S)NC(C)C)CC2 (stereo not given)	/	55	91*	4	-1
Cc1ccsc1/C=N/NC(=O)Nc1ccccc1	/	25	58*	107*	16
COc1cc2c(cc1OC)CN(Cc1cc(=O)oc3cc(C)c(C)cc13)CC2	3	4	33	8	-5
Cc1noc(C)c1COC(=O)c1ccccc1Oc1ccccc1	-5	14	57*	5	0
COc1ccc(OCc2cc(C(=O)NC(C)c3cnn(C)c3)no2)c(Cl)c1 (stereo not given)	54*	19	21	81*	25
COCCN1Cc2cccc(C(=O)Nc3ccc4c(c3)OCCO4)c2C1=O	6	-52*	-56	0	-3
CCCNC(=O)C[C@H]1CC[C@H]2[C@@H](COC[C@@H](O)CN2C(=O)Nc2ccc3c(c2)OCO3)O1	41*	/	/	/	/
O=C(CCl)c1ccc2[nH]c(=O)oc2c1	-1	10	24	-21	36*
O=C(O)c1ccc(COc2ccc3ccccc3c2)o1	/	/	/	40	51*
O=C(Nc1ccc(N2CCN(C(=O)c3ccco3)CC2)c(Cl)c1)c1cc2ccccc2o1	4	-74*	-73	-69	/
Cc1cccc(-n2ncc3c(NCCCN4CCCC4=O)ncnc32)c1	/	-6	0	27	29
Cc1ccccc1NC(=S)c1ccc2ccccc2n1	70*	18	39	29	26
OCCc1ccc(-c2ccc(Cl)cc2)o1	52*	9	27	54	1
c1cncc(Nc2nc(-c3cccs3)cs2)c1	69*	-4	-1	52	16
C[C@@H](C(=O)Nc1ccc2c(c1)OCCO2)n1nnc2ccccc2c1=O	57*	15	34	101*	24
COc1ccc(OCc2cc(C(=O)N3CCCCCC3)no2)c(Cl)c1	/	22	23	?	17
SMILES	esBAF inh	HSF1 inh	HSF1 activator	MITF act	Wnt bcat act
c1ccc(C[C@H]2COc3c4ccccc4nn32)cc1	/	/	/	/	0
CO[C@H]1CN(C)C(=O)c2ccc(NS(=O)(=O)c3ccc(C)cc3)cc2OC[C@@H](C)NC[C@H]1C	-1	/	/	/	/
COC(=O)[C@@H]1[C@@H](CO)[C@@H]2Cn3c(ccc(-c4cccnc4)c3=O)[C@@H]2N1Cc1cccc(F)c1	-7	/	/	/	/
CCCN(C)C[C@@H]1Oc2ncc(-c3cccnc3)cc2C(=O)N([C@@H](C)CO)C[C@@H]1C	2	/	/	/	/
C[C@H]1CN([C@@H](C)CO)C(=O)c2cc(C#Cc3ccccc3F)cnc2O[C@H]1CN(C)C(=O)C1CC1	-4	/	/	/	/
CN1CCN(C(=O)C[C@@H]2CC[C@H]3[C@@H](COC[C@@H](O)CN3C(=O)C3CCCC3)O2)CC1	-1	/	/	/	/
O=C(CNC(=O)c1cccs1)Nc1ccc2c(c1)OCCO2	-7	17	15	47	31*
O=C(Nc1nc2cc3c(cc2s1)OCCO3)C1CCCCC1	-15	/	/	91*	54*
O=C(CCC1CCCN(C(=O)c2ccc3c(c2)OCO3)C1)NCc1ccc(F)c(F)c1 (stereo not given)	/	18	32	22	17
CCC(=O)NC(=S)Nc1ccc(NC(=O)c2ccc(Br)o2)cc1	69*	3	28	5	-3
O=C(Nc1cccc(NC(=O)c2ccc(-c3ccc(Br)cc3)o2)c1)c1ccccc1	/	-2	19	43	/
O=C(/C=C/c1ccc2c(c1)OCO2)Nc1nc2ccc(F)cc2s1	56*	23	26	87*	34*
COc1cccc(C(=O)CSc2nnc(-c3cccs3)o2)c1	0	6	19	11	8
COc1ccc(S(=O)(=O)N(C)C[C@H]2Oc3c(NC(=O)Nc4ccc(C(F)(F)F)cc4)cccc3C(=O)N([C@@H](C)CO)C[C@H]2C)cc1	14	/	/	/	/
COc1cc(OC)cc(C(=O)N2CCN(S(C)(=O)=O)CC2)c1	-2	-82*	-85	-3	-3
CC(=O)c1ccc(NC(=O)CN2C(=O)/C(=C/C=C/c3ccccc3)SC2=S)cc1	/	25	31	6	1
COc1ccc(Nc2nc(N3CCCC3)nc3ccccc23)c(OC)c1	-1	4	4	10	-11
C/C(=N/NC(=O)c1ccco1)c1ccc(NC(=O)c2ccc(F)cc2)cc1	89*	20	43	54	48*
Cc1ccc(SCC(=O)Nc2ccc(N3CCN(C)CC3)c(F)c2)cc1	30	11	31	/	40*
CC(C)NC(=O)N(C)C[C@@H]1Oc2ccc(NC(=O)C3CC3)cc2CC(=O)N([C@@H](C)CO)C[C@@H]1C	1	/	/	/	/
Cc1ccc2c(CN(C)Cc3ccccc3)cc(=O)oc2c1C	59*	40	74*	66	18
COc1cccc(NC(=O)C(=S)NC2CCCCC2)c1	-4	9	15	84*	11
C[C@@H]1CCCCO[C@H](CN(C)C(=O)NC2CCCCC2)[C@H](C)CN([C@@H](C)CO)C(=O)c2cc(NS(=O)(=O)c3ccc(F)cc3)ccc2O1	8	/	/	/	/
C(=N\Nc1nc(-c2ccccc2)cs1)/c1cccnc1	63*	2	23	75	22
CCOc1ccccc1Nc1nc(-c2sc(NC(=O)c3cccc(Cl)c3)nc2C)cs1	64*	16	15	16	0
CCN(CC)c1ccc2c(Cl)c(Br)c(=O)oc2c1	/	280	326*	/	/
Cc1cc(C(=O)COC(=O)C2=NN(c3ccccc3)C(=O)CC2)c(C)n1CC(F)(F)F	/	-13	-6	-5	-2
